# Reference: PubChem BioAssay AID602346 (Broad Institute, 2012)
# Out of some 340,000 compounds screened, about 1,200 (0.35%) were called active. No stated cut-off is given here; in the data, active means inhibition above about 50% (passing the limit was not always enough); inconclusive means no clear call, values can overlap the other calls; inactive means below about 31%. Many of the other results were omitted from the sample, so actives are more common in it than they were.
# Test: HIV Vif self-association inhibitors, primary screen, imaging, HEK293T, single point (AID 602346)
# Details: HEK293T cells, Vif self-association by quenched fluorescence, 24 h, at 7.49 µM, active compounds read high
row,Structure (SMILES),inhibition
1,COc1ccc(CNC(=O)c2ccc(-c3cccnc3)c3ccoc23)cc1OC,-16.6% (inactive)
2,COc1ccc(O)c(C(=O)c2cnc3c(c2)c(-c2ccc(F)cc2)c(C#N)c(=O)n3C)c1,1.06% (inactive)
3,Nc1nnc2c(C(F)(F)F)nc3ccccc3n12,44% (inactive)
4,COc1ccc(-c2nn(-c3ccccc3)cc2/C=C\C(=O)N2CCOCC2)cc1[N+](=O)[O-],1.35% (inactive)
5,CCOc1ccc(CCN2C(=S)N([C@@H](CC(C)C)CN3CCC[C@@H]3CN3C(=S)NC[C@@H]3Cc3ccc(O)cc3)C[C@@H]2Cc2ccc(O)cc2)cc1,1.22% (inactive)
6,CC(C)(C)CC(=O)Nc1nc(C(N)Cc2ccc(C(F)(F)F)cc2)cs1 (centres undefined),-2.15% (inactive)
7,NC(Cc1ccccc1)c1csc(Nc2cc(Oc3ccccc3)ncn2)n1 (centres undefined),-3.02% (inactive)
8,CN(C)C(=O)CCc1ccc2c3c([nH]c2c1)[C@]1(CCc2ccccc2)[C@@H](C(=O)N2CCCCC2)C[C@H](CC(=O)NCCC2=CCCCC2)C(=O)N1CC3,2.36% (inactive)
9,CCCCCCNC(=O)O[C@H]1CN(C(=O)OC(C)C)N(C(=O)OC(C)C)[C@@H]2CN(S(=O)(=O)c3ccc(C)cc3)C[C@]12O,-2.14% (inactive)
10,COc1cc(OC)cc(C(=O)N[C@H](C(=O)Nc2nc3ccccc3[nH]2)C(C)C)c1,116% (active)
11,CC1(C(=O)Nc2cccc3c2CCCC3)CCN1C(=O)CCc1ccc(Cl)cc1Cl (centres undefined),-0.855% (inactive)
12,Nc1ncnc2c1ncn2[C@@H]1O[C@H](C(=O)NCC(F)(F)F)[C@@H](O)[C@H]1O,96.8% (active)
13,COc1ccc(C(=O)N2CCCCC2c2cc(C(=O)Nc3ccccc3)no2)cc1 (centres undefined),13.8% (inactive)
14,CC(C)OC(=O)c1ccc(NCc2cc(O)ccc2O)cc1Cl,55.2% (active)
15,O=C(NCc1cccc(Cl)c1)C1CCN(c2nnc(N3CCCC3=O)s2)CC1,3.92% (inactive)
16,CC(C)C[C@H]1CNC(=S)N1C[C@H]1CCCN1C[C@H](Cc1ccc(O)cc1)N1C[C@H](Cc2ccc(O)cc2)N(CC2CCCCC2)C1=S,5.91% (inactive)
17,Cc1ccc(NC(=O)Cn2sc3ccccc3c2=O)cc1,4.93% (inactive)
18,COc1ccc(C2C(C(C)=O)=C(O)C(=O)N2CCc2c[nH]c3ccccc23)cc1 (centres undefined),-11.5% (inactive)
19,NC(Cc1ccc(F)cc1)c1csc(Nc2nncc3ccccc23)n1 (centres undefined),-17.9% (inactive)
20,FC(F)(F)c1nnc2c3ccccc3c(Cl)nn12,78.3% (active)
21,CNc1cncc(-c2ccc(NS(C)(=O)=O)cc2)n1,21.1% (inactive)
22,C[C@@H]1CN([C@@H](C)CO)S(=O)(=O)c2ccc(C#Cc3cccc(F)c3)cc2O[C@H]1CN(C)S(=O)(=O)c1cn(C)cn1,-26.5% (inactive)
23,NC1=CC(=O)C(=O)c2cccnc21,-1.29% (inactive)
24,Cc1ccc(O)c(CNc2nc3ccccc3[nH]2)c1,-2.01% (inactive)
25,Cc1ccc(Cc2cnc(N)s2)o1,-1.08% (inactive)
26,N#Cc1cc([N+](=O)[O-])ccc1Oc1cccc(/C=N/NC(=O)c2ccc(Cl)cc2)c1,-18.6% (inactive)
27,CC(Oc1cccc(NC(=O)c2cccs2)c1)C(=O)c1ccccc1 (centres undefined),12.5% (inactive)

row,Structure (SMILES),inhibition
1,CC(C)c1cc(N=O)cc(C(C)C)c1O,3.46% (inactive)
2,COc1ccc(-c2nn(-c3ccccc3)cc2C(=O)Nc2nccs2)cc1OC,52.9% (active)
3,O=C(Nc1ccc2oc(-c3ccc4ccccc4c3)nc2c1)c1cccs1,52.2% (active)
4,COc1cccc(CNc2nc3cc(-c4csc5ccccc45)sc3c(=O)n2C)c1,-4.94% (inactive)
5,Cc1cc(C)cc(C(=O)NCCN2CCOCC2)c1,-5.07% (inactive)
6,CC(C)(C)n1nc(Cc2cccc3ccccc23)c(C#N)c1N,13.5% (inactive)
7,O=C(Nc1cccc(-n2cnnn2)c1)c1cccnc1,1.28% (inactive)
8,C/C(=N\NC(=O)c1ccc2ccccc2c1)c1cccnc1,-7.71% (inactive)
9,Cc1ccc(C(=O)NC(=S)NCCN2CCOCC2)cc1,50.2% (active)
10,COc1ccc(C(CNC(=O)COc2ccc([N+](=O)[O-])cc2)N2CCCCC2)cc1 (centres undefined),3.74% (inactive)
11,CCOC(=O)c1cc(-c2sc(NC(=O)c3ccccc3)nc2C)n(Cc2ccccc2)n1,-2.32% (inactive)
12,O=C1CCCN2N=C(SCC(=O)Nc3ccc(Br)cc3)SC2=N1,59.2% (active)
13,CN(C)CCCn1c(N)c(C#N)c2nc(C#N)c(C#N)nc21,52.6% (active)
14,O=C(NCc1cccnc1)c1ccccc1NC(=O)c1c(F)cccc1F,-6.43% (inactive)
15,Cc1ccccc1OCCOc1ccc([N+](=O)[O-])cc1/C=N/n1cnnc1,69.4% (active)
16,CCCN(CCC)c1nc2c(C)cccn2c(=O)c1/C=C1/SC(=S)N(Cc2ccco2)C1=O,146% (active)
17,COc1ccccc1N1CCN(Cc2cc(OC)c3c(c2)OCO3)CC1,-1.02% (inactive)
18,CCOP(=O)(OCC)C(Cc1ccccc1)N=C(c1ccccc1)c1ccccc1 (centres undefined),-3.63% (inactive)
19,O=S(=O)(Nc1cccc(-n2cnnn2)c1)c1cnc(Cl)c(Cl)c1,-0.268% (inactive)
20,O=C(NC(c1ccc(Cl)cc1)c1cnccn1)C1CCN(Cc2ccc(Cl)cc2)CC1 (centres undefined),26.5% (inactive)
21,COc1ccc(C(C#N)=C2C=CC(=NO)c3ccccc32)cc1,24.3% (inactive)
22,CCOC(=O)C1CCCN(C(=O)c2cc(-c3cccs3)oc2C)CC1 (centres undefined),-8.46% (inactive)
23,CC(C)CC1C(=O)N(Cc2cn(Cc3ccco3)nn2)CCS(=O)(=O)N1Cc1ccc(-c2ccc(Cl)c(Cl)c2)cc1 (centres undefined),0.356% (inactive)
24,CC1(C(=O)NCc2ccc(F)c(F)c2)Cc2c(-c3ccc4c(c3)OCO4)ccnc2O1 (centres undefined),-5.82% (inactive)
25,COc1ccc(CC(NC(C)=O)C(=O)NC2CCN(C(=O)Nc3ccc(C#N)cc3)CC2)cc1OC (centres undefined),-4.35% (inactive)
26,CC12CCC(=O)C=C1CCC1C2C(O)CC2(C)C1CCC2(O)C(O)CO (centres undefined),24% (inactive)
27,CC(C)Oc1ccc(CN2CCC2(C)C(=O)NCc2ccc(C(F)(F)F)cc2)cc1 (centres undefined),-4.01% (inactive)
